Screening data as filed in PubChem.
14-3-3 Bad inh: inhibitors of 14-3-3 zeta/Bad binding, primary screen, biochemical, TR-FRET, bovine 14-3-3 zeta | hit rate 0.71% among 220,000 | inhibition, % at 21.7 µM | 14-3-3 protein zeta/delta (Bos taurus), P63103 | TR-FRET 14-3-3zeta/Dy647-pBad peptide displacement, 1 h;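 active means inhibition above about 70%, limit read from the data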
Target sequence (P63103 whole entry, looked up): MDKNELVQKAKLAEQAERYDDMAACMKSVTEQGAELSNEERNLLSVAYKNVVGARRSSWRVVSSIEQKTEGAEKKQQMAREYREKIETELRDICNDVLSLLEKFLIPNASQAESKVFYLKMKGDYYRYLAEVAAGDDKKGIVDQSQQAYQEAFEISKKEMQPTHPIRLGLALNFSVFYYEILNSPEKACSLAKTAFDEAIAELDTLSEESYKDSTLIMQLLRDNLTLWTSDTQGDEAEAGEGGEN
Hck-Nef inh: inhibitors of Nef-activated human Hck kinase, primary screen, biochemical, Z-Lyte FRET, 384-well, Hck-YEEI | Tyrosine-protein kinase HCK (Homo sapiens), P08631 | Recombinant Hck-YEEI plus Nef, Z-Lyte FRET kinase assay | inhibition, % at 20 µM | hit rate 0.68% among 220,000 | AID 463187, 2010;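 active means Hck-Nef kinase inhibition above about 50%, limit read from the data; inactive means inhibition below that limit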
Mcl-1 Bim block: inhibitors of Bim peptide binding to Mcl-1, primary screen, biochemical, bead-based flow cytometry, multiplex; inhibition, % at 10 µM; Bim peptide-Mcl-1 binding; Induced myeloid leukemia cell differentiation protein Mcl-1 (Homo sapiens), Q07820; hit rate 0.1% among 190,000; in the data active means inhibition above about 40%
Target sequence (Q07820 whole entry, looked up): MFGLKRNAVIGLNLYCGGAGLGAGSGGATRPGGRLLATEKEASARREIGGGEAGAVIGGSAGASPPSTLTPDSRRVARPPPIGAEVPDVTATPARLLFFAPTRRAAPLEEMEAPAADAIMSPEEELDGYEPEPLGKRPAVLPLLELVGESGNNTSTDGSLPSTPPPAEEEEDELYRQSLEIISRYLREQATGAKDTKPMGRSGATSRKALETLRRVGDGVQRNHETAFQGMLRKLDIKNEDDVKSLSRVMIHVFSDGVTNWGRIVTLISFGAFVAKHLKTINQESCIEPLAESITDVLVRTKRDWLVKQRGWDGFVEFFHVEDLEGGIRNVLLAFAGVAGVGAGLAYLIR
Mcl1-Bid inh: Mcl-1/Bid binding inhibitors, primary screen, biochemical, TR-FRET, 1536-well; TR-FRET Mcl-1/Bid-Dy647 peptide binding; inhibition, % at 21.7 µM; hit rate 0.97% among 220,000;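 active means compounds that cut the binding signal by more than half at the single screening dose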;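 further: His-tagged Mcl-1 with europium anti-His antibody binding Bid BH3 peptide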
eIF4E 4G PPI: eIF4E–eIF4G protein interaction inhibitors, primary screen, biochemical, uHTS, TR-FRET, eIF4GI fragment; TR-FRET eIF4E-eIF4GI(517-606) binding, 2 h; Eukaryotic translation initiation factor 4E (Mus musculus) + Eukaryotic translation …; hit rate 0.37% among 220,000; inhibition, % at 21.7 µM;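 active means inhibition above about 30%, limit read from the data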
Mcl1 Noxa PPI: Mcl-1/Noxa binding inhibitors, primary screen, biochemical, TR-FRET, 1536-well; inhibition, % at 21.7 µM; AID 1022, 2008; Induced myeloid leukemia cell differentiation protein Mcl-1 (Homo sapiens), Q07820; hit rate 1.5% among 220,000; TR-FRET Mcl-1/Noxa peptide binding, 2 h;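 active means compounds that cut the protein-peptide binding signal by more than 50% relative to plate controls in a single-dose test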;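 further: His-tagged Mcl-1 with rhodamine Noxa BH3 peptide and terbium anti-His antibody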
Each line names hits and unclear results; the compound was inactive in the other large screens; [ ] = dose if it differs, or a comment. Shown are actives, neighbours in structure and some others; about 3.5% of the full set was active somewhere.

Cc1cccn2c(=O)c3cc(C(N)=S)c(=N)n(CCCN4CCOCC4)c3nc12	Mcl1-Bid inh 58
COc1cc(NC(=O)c2cc3c(C)nc4ccccc4c3o2)cc(OC)c1OC	Mcl1 Noxa PPI 56
O=C(O)c1ccccc1C(=O)Nc1nccs1	eIF4E 4G PPI 72
COc1ccc(CCNc2nc(-c3sc(N)nc3C)cs2)cc1OC	none
Cc1ccc(C=C2C(=O)c3ccccc3C2=O)o1	none
O=C(O)c1ccccc1N/N=C/c1c(Sc2nnnn2-c2ccccc2)nc2ccccn2c1=O	Mcl1 Noxa PPI 78 (no result: Mcl-1 Bim block)
COC(=O)c1ccccc1NC(=S)N(Cc1ccc2c(c1)OCO2)Cc1cc2cc(OC)ccc2[nH]c1=O	none
CCOP(=O)(O)c1cccc(OCCOCCOc2cccc(P(=O)(O)OCC)c2)c1	none
CCN(CCO)c1ccc(-n2c(N)c(C(=O)OC)c3nc4ccccc4nc32)cc1	14-3-3 Bad inh 87, Mcl1 Noxa PPI 52
Cc1c(NC(=O)CCCCCN2C(=O)c3ccccc3C2=O)c(=O)n(-c2ccccc2)n1C	none
C=CCN(CC=C)C(=S)NC(=O)Cc1cccc2ccccc12	Mcl1 Noxa PPI 62
Cc1cc(/C(N)=N/OC(=O)c2ccc(Cl)cc2)no1	14-3-3 Bad inh 70 (no result: Mcl-1 Bim block)
CCCCN(C(=O)CN1CC(C)OC(C)C1)c1c(N)n(CC(C)C)c(=O)[nH]c1=O (stereo unspecified)	none
Cc1cccc(NC(=O)CN2C(=O)N/C(=C/c3ccc(-c4cccc(C(=O)O)c4C)o3)C2=O)c1	none
CC(=O)Nc1nonc1-c1nc2ccccc2n1N(C(C)=O)C(C)=O	Mcl1 Noxa PPI 52
CC(=O)Oc1cc2cccc(OC(C)=O)c(=O)c2c(OC(C)=O)c1OC(C)=O	14-3-3 Bad inh 75, Mcl1 Noxa PPI 66
Cc1ccc(S(=O)(=O)NC2=C(N3CCN(c4ccccc4F)CC3)C(=O)c3ccccc3C2=O)cc1	none (no result: Mcl1 Noxa PPI)
Cc1cccc(NC(=O)CN2C(=O)S/C(=C\c3cccn3-c3cccc(C(=O)O)c3)C2=O)c1	Hck-Nef inh 72.3
COc1cc2c(ccc3cc(OC)c(OC)c(O)c32)cc1O	14-3-3 Bad inh 77.7, Hck-Nef inh 67.4, Mcl1 Noxa PPI 107.3 (no result: Mcl-1 Bim block)
O=C(/C=C/c1cccs1)Nc1scc(-c2ccccc2)c1C(=O)O	14-3-3 Bad inh 92.1, Mcl1-Bid inh 93.2, eIF4E 4G PPI 92.4
Cc1cc(-c2nnc(SCC(=O)c3ccc4c(c3)OCCO4)o2)no1	Mcl1 Noxa PPI 58.9
CC(=O)Nc1ccc(/C=N/N2CCCCC2)cc1	none
CN(c1ccc(OCC(=O)OCC(=O)Nc2ccccc2)cc1)S(=O)(=O)c1cccs1	none
O=C(N/N=C/c1cccc([N+](=O)[O-])c1)c1ccc(Br)cc1	none
CCCC(=O)Oc1ccc2c(C)cc(=O)oc2c1	Hck-Nef inh 76.6
CCCCNC(=O)c1onc(CSc2cccc3ccccc23)c1C(=O)O	none
COc1ccc2c(c1)O[C@H](c1ccc3c(c1)OCO3)[C@@H](OC(=O)N[C@H](C)C1CCCCC1)C2=O	14-3-3 Bad inh 92
COC(=O)[C@@H](N)CS	none
COc1ccc(CCNC(=O)c2cc(-c3ccco3)on2)cc1OC	none
Cc1ccc(S(=O)(=O)N(C)c2ccccc2C(=O)NC2CCCC2)cc1	none
CC1(C)C2CCC(C2)C1(C)NC(=O)CNC1CCCCC1 (stereo unspecified)	none
CCOc1ccc(N2C(=O)CC(N(CCc3ccc(S(N)(=O)=O)cc3)C(C)=O)C2=O)cc1 (stereo unspecified)	none (no result: Mcl-1 Bim block)
COc1ccc(/C=N/OCC(=O)Nc2ccc3c(c2)OCO3)c(OC)c1	none
CCNc1ccc(Br)cc(C(=O)/C=C/c2ccc3c(c2)OCO3)c1=O	Mcl1 Noxa PPI 94
O=C(NCCCN1CCCC1=O)NC1CCCCC1	Mcl-1 Bim block 54.0
CC1=NOC(=O)/C1=C\c1ccc(-c2ccc(Cl)cc2Cl)o1	Mcl1-Bid inh 88, Mcl1 Noxa PPI 87
O=C(NC1CC1)c1cc(Cl)ccc1[N+](=O)[O-]	Mcl1 Noxa PPI 71
Cc1cc(C)cc(NC(=O)Oc2ccccc2N2CCCCC2)c1	Mcl1 Noxa PPI 51 (no result: Mcl-1 Bim block)
CC(C)=CC(=O)OCC(=O)Nc1cc(C)cc(C)c1	none
CNC(=S)N/N=C/c1cn(CCOc2ccc(OC)cc2)c2ccccc12	none
COc1cc(CN2CCN(c3cccc(C)c3C)CC2)cc(OC)c1O	none
O=[N+]([O-])c1c(NCc2ccccc2)cc(N2CCc3ccccc3C2)c2nonc12	none
COc1ccc(/C=N/NC(=O)Nc2cccc3nsnc23)cc1	Mcl1-Bid inh 53
O=C1c2ccncc2C(=O)N1Cc1cccc(Cl)c1	none
CCN(CC)CCCN1C(=O)C(=O)/C(=C(/O)c2cc(C)ccc2C)C1c1cccnc1 (stereo unspecified)	none
CC1(C)CC(=O)C2=C(C1)OC1=C(C(=O)CC(C)(C)C1)C2(C)C	none
Cc1cnc(NC(=O)CC2CCCC2)s1	none
Cn1cccc1C(C(=O)NC1CCCCC1)N(C(=O)Cc1cccs1)c1ccc2c(c1)OCO2 (stereo unspecified)	none
Cc1ccc(-n2c(C)n[nH]c2=S)cc1	none
Cc1ccc(NS(=O)(=O)c2ccc(C(=O)OCC(=O)NCC3CCCO3)cc2)cc1 (stereo unspecified)	none
COc1cccc(NC(=O)Nc2ccc(C(C)(C)C)cc2)c1	eIF4E 4G PPI 66
N#Cc1c(-c2ccco2)c2c([nH]c1=S)CCCC2	Mcl1 Noxa PPI 59.3 (no result: Hck-Nef inh)
O=C1CSC(c2ccncc2)N1Cc1ccccc1 (stereo unspecified)	Mcl1-Bid inh 92.8
COc1ccccc1NC(=S)NCCSc1ccc(Cl)cc1	eIF4E 4G PPI 33
O=c1oc(-c2ccccc2)nc2sc3c(c12)CCC3	Mcl1 Noxa PPI 60
CCC1C/C(=C/c2ccco2)C(=O)/C(=C/c2ccco2)C1 (stereo unspecified)	Hck-Nef inh 62
Nc1cccnc1Sc1cc(Cl)c(Cl)cc1Cl	Mcl1 Noxa PPI 88
CC1(C2CC2)NC(=O)NC1=O (stereo unspecified)	eIF4E 4G PPI 90.0[fluorescence artefact?]
O=C1CCCC/C1=N\Nc1ccc(OCc2ccccc2)cc1	none
O=C(OC1CCOC1=O)c1cc(-c2cccs2)nc2ccccc12 (stereo unspecified)	none
CC(NC(=S)NCCc1ccccc1)C(c1cccs1)N1CCN(Cc2ccccc2)CC1 (stereo unspecified)	none
COc1cc(/C=C/c2nc3ccccc3s2)cc(OC)c1O	Mcl1 Noxa PPI 55.0
Cc1ccc(NC(=O)CC2=NC(=O)C(CC(=O)Nc3ccccc3C)S2)cc1 (stereo unspecified)	none
CCCn1nc([N+](=O)[O-])c(C(C#N)c2nc3ccccc3o2)c(Cl)c1=O (stereo unspecified)	Mcl1 Noxa PPI 60
